# PubChem BioAssay (EPA / NIEHS)
# Records with an inconclusive call do not appear. The source made the active and inactive calls. The calls were made as follows, unless noted: active = hit-call score of the fitted dose curve at least 0.9, where 1 is the maximum; inconclusive = response in the unintended direction; inactive = score below 0.9.
# Legend:
# [1] = TOX21_p53_BLA_p5_viability: Viability Assessment in the Tox21 HCT-116 p53 Agonism Beta-lactamase Assay, Phase 5 (AID 2283600)
# Method in brief: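 Cells were plated at 4000/well, rested 5 h at 37C, then given compounds in DMSO (217-fold dilution) for 16 h at 37C, 5% CO2. Following the CCF4-AM beta-lactamase read, CellTiter-Glo was added and luminescence was read after 30 min at room temperature.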
# [2] = target: Cellular tumor antigen p53 (Homo sapiens) (UniProt P04637); experiment: TOX21_p53_BLA_p4_ratio: Tox21 HCT-116 p53 Agonism Beta-lactamase Assay, Ratio, Phase 4 (AID 2283601)
# Cellular tumor antigen p53 (Homo sapiens), sequence (P04637 whole entry, looked up): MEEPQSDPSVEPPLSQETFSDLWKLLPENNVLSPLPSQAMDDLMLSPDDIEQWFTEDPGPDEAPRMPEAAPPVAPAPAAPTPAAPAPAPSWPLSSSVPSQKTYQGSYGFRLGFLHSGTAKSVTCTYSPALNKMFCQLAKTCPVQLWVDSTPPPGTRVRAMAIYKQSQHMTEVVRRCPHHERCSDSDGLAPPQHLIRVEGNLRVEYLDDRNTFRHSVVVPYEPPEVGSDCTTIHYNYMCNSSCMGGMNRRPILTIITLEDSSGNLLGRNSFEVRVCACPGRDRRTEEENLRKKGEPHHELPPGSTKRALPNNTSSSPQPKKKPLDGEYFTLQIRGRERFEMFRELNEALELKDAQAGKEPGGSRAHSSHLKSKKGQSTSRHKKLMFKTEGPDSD
# Method in brief: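 HCT-116 p53 beta-lactamase reporter cells (4000/well) preincubated 5 h, then compound (217-fold dilution of DMSO stock) for 16 h at 37C. CCF4-AM substrate added 2 h at room temperature; 460/530 nm emission ratio fitted upward versus DMSO.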
# [3] = target: Luciferin 4-monooxygenase (Photinus pyralis) (UniProt P08659); experiment: CCTE_Simmons_QuantiLum_inhib_2: CCTE's Firefly Luciferase Inhibition Assay, Simmons Lab (AID 2283767);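 as to AC50: potency for inhibitors that lower luciferase luminescence relative to DMSO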
# Luciferin 4-monooxygenase (Photinus pyralis), sequence (P08659 whole entry, looked up): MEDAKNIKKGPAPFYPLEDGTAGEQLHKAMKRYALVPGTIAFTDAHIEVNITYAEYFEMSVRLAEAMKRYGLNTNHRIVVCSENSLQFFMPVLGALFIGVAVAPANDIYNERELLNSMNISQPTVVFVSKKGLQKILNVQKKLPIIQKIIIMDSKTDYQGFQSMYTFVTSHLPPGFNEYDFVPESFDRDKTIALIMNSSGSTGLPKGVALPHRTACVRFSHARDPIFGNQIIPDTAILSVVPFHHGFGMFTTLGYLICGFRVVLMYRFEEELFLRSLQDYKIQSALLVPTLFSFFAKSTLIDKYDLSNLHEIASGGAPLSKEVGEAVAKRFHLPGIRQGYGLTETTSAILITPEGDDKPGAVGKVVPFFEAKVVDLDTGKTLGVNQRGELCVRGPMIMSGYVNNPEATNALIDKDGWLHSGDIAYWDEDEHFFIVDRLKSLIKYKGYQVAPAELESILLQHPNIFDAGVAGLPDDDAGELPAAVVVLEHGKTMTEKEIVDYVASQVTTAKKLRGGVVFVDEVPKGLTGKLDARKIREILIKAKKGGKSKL
# Method in brief: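 Recombinant firefly luciferase (5 ng/well, 200 mM potassium phosphate with 1 mg/ml BSA) was exposed to 8 concentrations from 5 nM to 87.5 uM (final, 0.5% DMSO) for 30 min at 37C in the dark. Loss of luminescence versus DMSO was read after injecting D-luciferin/ATP-analogue reagent.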
# [4] = target: Thyroid hormone receptor alpha (Rattus norvegicus) + Thyroid hormone receptor beta (Rattus norvegicus) (UniProt P18113+P63059); experiment: TOX21_TR_LUC_GH3_Antagonist_Followup: Tox21 GH3 Thyroid Hormone Receptor Antagonism Luciferase Follow-Up Assay (AID 2283942)
# Method in brief: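 Antagonist mode: GH3 cells seeded 1,500/well, compounds at 15 concentrations (92 uM to 5nM final) plus T3 at 1.0 nM final, 24 h at 37C. Luciferase read with ONE-Glo after 30 min at room temperature.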
# THRA (gene 7067) = THRA (gene 7067) (UniProt P10827); experiment: TOX21_TRA_COA_Antagonist_Followup_ratio: Tox21 Thyroid Hormone Receptor alpha Antagonism through Coactivator Recruitment Follow-Up Assay, Ratio (AID 2283953)
# THRA (gene 7067), sequence (P10827 whole entry, looked up, the tested form may be a part): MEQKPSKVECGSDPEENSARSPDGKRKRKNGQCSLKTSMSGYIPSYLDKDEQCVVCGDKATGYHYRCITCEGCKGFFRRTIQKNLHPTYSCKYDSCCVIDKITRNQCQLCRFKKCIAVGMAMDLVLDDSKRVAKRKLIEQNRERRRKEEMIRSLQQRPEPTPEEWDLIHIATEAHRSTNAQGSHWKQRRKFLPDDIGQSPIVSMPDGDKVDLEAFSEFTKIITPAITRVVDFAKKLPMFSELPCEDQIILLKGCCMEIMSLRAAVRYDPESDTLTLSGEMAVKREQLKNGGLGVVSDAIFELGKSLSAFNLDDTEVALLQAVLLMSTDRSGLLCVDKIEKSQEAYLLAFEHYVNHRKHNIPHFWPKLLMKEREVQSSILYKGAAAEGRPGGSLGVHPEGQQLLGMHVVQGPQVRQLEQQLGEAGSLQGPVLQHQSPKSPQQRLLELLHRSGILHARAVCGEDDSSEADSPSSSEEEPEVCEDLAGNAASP
# Method in brief: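 This follow-up to the GH3 luciferase screen checks specificity in a cell-free format. It measures SRC-2 coactivator peptide binding to TRα LBD by TR-FRET and scores loss of ratio signal relative to DMSO.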
# THRB (gene 7068) = THRB (gene 7068) (UniProt P10828); experiment: TOX21_TRB_BLA_Antagonist_Followup_ratio: Tox21 Thyroid Hormone Receptor beta Antagonism Beta-lactamase (BLA) Follow-Up Assay, Ratio (AID 2283958)
# THRB (gene 7068), sequence (P10828 whole entry, looked up, the tested form may be a part): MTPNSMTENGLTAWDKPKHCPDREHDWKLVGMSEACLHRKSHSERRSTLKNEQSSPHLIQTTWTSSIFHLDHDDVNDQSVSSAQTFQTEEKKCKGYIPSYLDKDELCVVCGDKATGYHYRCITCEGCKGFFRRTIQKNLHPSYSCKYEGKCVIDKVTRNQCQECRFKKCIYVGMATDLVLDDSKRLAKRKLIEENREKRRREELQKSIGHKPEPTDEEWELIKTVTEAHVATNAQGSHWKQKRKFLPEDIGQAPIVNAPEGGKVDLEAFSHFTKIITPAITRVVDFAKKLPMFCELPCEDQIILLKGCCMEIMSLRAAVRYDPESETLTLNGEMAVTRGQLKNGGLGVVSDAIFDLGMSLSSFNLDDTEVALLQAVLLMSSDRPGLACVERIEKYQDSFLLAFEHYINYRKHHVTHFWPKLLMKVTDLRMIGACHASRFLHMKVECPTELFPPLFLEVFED
# Method in brief: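 GAL4-DBD/human TRβ-LBD fusion in GeneBLAzer UAS-bla HEK293T cells, 3,000 cells/well in phenol red-free DMEM with 2% charcoal-stripped FBS; compounds at 11 concentrations in triplicate, 18 h at 37C. CCF4-AM substrate 2 h, 460:530 nm ratio relative to DMSO.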
# [5] = TOX21_TRB_BLA_Antagonist_Followup_viability: Viability Assessment in the Tox21 Thyroid Hormone Receptor beta Antagonism Beta-lactamase (BLA) Follow-Up Assay (AID 2283961)
# Method in brief: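 HEK293T cells stably expressing GAL4-DBD/human TRβ-LBD with UAS-bla reporter, 3,000 cells/well in phenol red-free DMEM, 2% charcoal-stripped FBS. Compounds at 11 concentrations in triplicate, 18 h at 37C/5% CO2; viability by CellTiter-Glo luminescence after 30 min at room temperature.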
# [6] = target: Retinoic acid receptor RXR-alpha (Homo sapiens) (UniProt P19793); experiment: TOX21_TR_RXR_BLA_Antagonist_Followup_ratio: Tox21 Thyroid Hormone Receptor beta Retinoid X Receptor alpha (RXRa) Antagonism Beta-lactamase (BLA) Follow-Up Assay, Ratio (AID 2283972)
# Retinoic acid receptor RXR-alpha (Homo sapiens), sequence (P19793 whole entry, looked up): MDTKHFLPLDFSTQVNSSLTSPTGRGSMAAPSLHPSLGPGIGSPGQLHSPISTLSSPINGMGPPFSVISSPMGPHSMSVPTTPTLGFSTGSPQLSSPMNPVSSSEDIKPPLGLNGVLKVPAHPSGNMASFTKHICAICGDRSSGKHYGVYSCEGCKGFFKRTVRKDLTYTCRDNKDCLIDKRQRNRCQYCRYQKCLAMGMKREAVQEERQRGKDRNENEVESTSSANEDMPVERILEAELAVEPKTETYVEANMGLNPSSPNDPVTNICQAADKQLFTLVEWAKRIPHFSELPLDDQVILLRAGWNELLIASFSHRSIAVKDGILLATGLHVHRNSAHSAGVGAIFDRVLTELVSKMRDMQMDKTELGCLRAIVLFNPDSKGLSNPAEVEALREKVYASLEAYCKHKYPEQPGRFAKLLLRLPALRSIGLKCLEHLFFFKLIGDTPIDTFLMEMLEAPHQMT
# Method in brief: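 RXRa-UAS-bla HEK293T cells in phenol red-free DMEM with 2% charcoal-stripped FBS; compounds at 11 concentrations in triplicate, 16 h at 37C. LiveBLAzer FRET-B/CCF4-AM substrate 2 h at room temperature; read as 460:530 nm ratio versus DMSO.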
# [7] = TOX21_TR_RXR_BLA_Antagonist_Followup_viability: Viability Assessment in the Tox21 Thyroid Hormone Receptor beta Retinoid X Receptor alpha (RXRa) Antagonism Beta-lactamase (BLA) Follow-Up Assay (AID 2283979)
# Method in brief: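 RXRa-bla HEK293T cells (2,500/well, phenol red-free DMEM, 2% charcoal-stripped FBS) were attached 5 h, then exposed to compounds at 11 concentrations in triplicate for 16 h at 37C. Viability measured by CellTiter-Glo ATP luminescence, bidirectional fitting versus DMSO.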
# [8] = ACEA_ER_AUC_viability: ACEA Biosciences xCELLigence Real-Time Cell Analysis on Estrogen Receptor Agonism for Viability (AID 2283782);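 also: continuous compound exposure with impedance area under curve over 80 h; hit means loss of impedance signal meaning reduced cell growth or viability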
# Method in brief: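 T47D cells preconditioned in phenol red-free RPMI with charcoal-stripped FBS, then dosed with 8-point 1:4 series from 100 uM (up to 0.5% DMSO). Impedance monitored up to ~80 h; area-under-curve loss versus DMSO taken as viability.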
# [9] = CCTE_Simmons_CellTiterGLO_HEK293T: Viability Assessment in CCTE's Assays for Thyroperoxidase (TPO) Inhibition, Simmons Lab (AID 2283665);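 as to AC50: cells exposed to compound for 24 h before readout; actives reduce ATP signal below DMSO vehicle meaning cytotoxicity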
# Method in brief: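 HEK293T cells in DMEM with 1% FBS were dosed with 8 concentrations (5 nM–87.5 uM final, 0.5% DMSO) for 24 hr at 37C; ATP content was read by CellTiter-Glo luminescence, loss-of-signal versus DMSO, three biological replicates.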
# PGR (gene 5241) [10] = target: PGR (gene 5241) (UniProt P06401); experiment: TOX21_PR_BLA_Followup_Agonist_ratio: Tox21 HEK293 Progesterone Receptor (PR) Agonism Beta-lactamase Follow-Up Assay, Ratio (AID 2283933)
# PGR (gene 5241), sequence (P06401 whole entry, looked up, the tested form may be a part): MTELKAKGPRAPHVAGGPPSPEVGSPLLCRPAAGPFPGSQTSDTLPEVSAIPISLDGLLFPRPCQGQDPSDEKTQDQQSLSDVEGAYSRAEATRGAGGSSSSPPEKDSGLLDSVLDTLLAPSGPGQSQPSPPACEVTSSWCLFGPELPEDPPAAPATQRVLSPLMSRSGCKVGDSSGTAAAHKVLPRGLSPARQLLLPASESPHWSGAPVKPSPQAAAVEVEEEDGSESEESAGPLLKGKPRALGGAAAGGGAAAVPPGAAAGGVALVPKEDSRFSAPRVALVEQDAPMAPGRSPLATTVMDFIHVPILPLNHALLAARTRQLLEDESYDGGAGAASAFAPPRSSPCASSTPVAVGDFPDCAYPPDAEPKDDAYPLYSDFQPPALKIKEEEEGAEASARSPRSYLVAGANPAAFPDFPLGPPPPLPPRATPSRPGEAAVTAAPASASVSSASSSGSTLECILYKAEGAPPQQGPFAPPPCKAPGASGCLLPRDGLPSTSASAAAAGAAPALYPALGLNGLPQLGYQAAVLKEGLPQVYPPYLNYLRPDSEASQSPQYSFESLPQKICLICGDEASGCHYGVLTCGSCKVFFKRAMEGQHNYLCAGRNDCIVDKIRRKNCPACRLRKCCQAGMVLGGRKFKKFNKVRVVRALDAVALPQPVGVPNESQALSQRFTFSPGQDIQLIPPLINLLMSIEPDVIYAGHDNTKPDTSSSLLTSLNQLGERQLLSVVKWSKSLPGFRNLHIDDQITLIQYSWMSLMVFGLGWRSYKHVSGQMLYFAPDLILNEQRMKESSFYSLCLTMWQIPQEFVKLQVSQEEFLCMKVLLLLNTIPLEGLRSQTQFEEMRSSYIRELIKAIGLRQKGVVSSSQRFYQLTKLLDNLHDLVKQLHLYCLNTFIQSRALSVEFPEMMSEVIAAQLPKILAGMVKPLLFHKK
# Method in brief: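 PR-UAS-bla HEK293T cells (GAL4-UAS beta-lactamase reporter) in medium with 2% charcoal-stripped FBS received compounds after 6 hr at 37C, then incubated 16 hr. LiveBLAzer FRET substrate added, 2 hr room temperature; cleaved/uncleaved (ch2/ch1) ratio fitted upward versus DMSO.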
# PGR (gene 5241) [11] = target: PGR (gene 5241) (UniProt P06401); experiment: TOX21_PR_BLA_Followup_Antagonist_ratio: Tox21 HEK293 Progesterone Receptor (PR) Antagonism Beta-lactamase Follow-Up Assay, Ratio (AID 2283934)
# Method in brief: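 PR-UAS-bla HEK293T cells in medium with 2% charcoal-stripped FBS were treated with compounds plus 1 nM (final) promegestone (R5020) for 16 hr at 37C. LiveBLAzer B/G FRET substrate was then added for 2 h at room temperature; signal is cleaved/uncleaved substrate ratio versus DMSO.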
# [12] = TOX21_PR_BLA_Followup_Agonist_viability: Viability Assessment in the Tox21 HEK293 Progesterone Receptor (PR) Agonism Beta-lactamase Follow-Up Assay (AID 2283935);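 also: signal loss means lower viability so actives are cytotoxic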
# Method in brief: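 PR-UAS-bla HEK293T cells in 2% charcoal-stripped FBS medium, compound added after 6 hr plating, 16 hr at 37C/5% CO2. After bla FRET read, CellTiter-Glo added; luminescence read after 30 min at room temperature; signal loss marks cytotoxicity.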
# [13] = TOX21_PR_BLA_Followup_Antagonist_viability: Viability Assessment in the Tox21 HEK293 Progesterone Receptor (PR) Antagonism Beta-lactamase Follow-Up Assay (AID 2283936);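 also: hits lower the luminescence signal meaning cytotoxicity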
# Method in brief: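 PR-UAS-bla HEK293T cells (3,000/well, 2% charcoal-stripped FBS) given compound plus R5020 agonist, 16 h at 37C. CellTiter-Glo added after bla read, 30 min at room temperature; luminescence loss indicates cytotoxicity.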
# PGR (gene 5241) [14] = target: PGR (gene 5241) (UniProt P06401); experiment: TOX21_PR_LUC_Followup_Agonist: Tox21 HEK293 Progesterone Receptor (PR) Agonism Luciferase Follow-Up Assay (AID 2283937; active = hit-call score of the fitted dose curve at least 0.9, where 1 is the maximum; inactive = score below 0.9)
# Method in brief: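 HEK293-PR-A-luc cells, pre-cultured 5 days in medium with 10% charcoal-stripped FBS, were seeded at 3,000 cells/well, rested 5 h at 37C, then exposed to compounds 16 h at 37C; luciferase read by ONE-Glo luminescence after 30 min.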
# [15] = CCTE_Harrill_HTTr_Viability_MCF7: CCTE's 6-hour Cell Viability Assessment for the High-Throughput Transcriptomics (HTTr) Platform, in MCF-7 cells cultured in DMEM + 10% fetal bovine serum, Harrill Lab (AID 2284010; active = hit-call score of the fitted dose curve at least 0.9, where 1 is the maximum; inactive = score below 0.9)
# Method in brief: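 Membrane integrity was scored by high-content imaging of propidium iodide dye exclusion after a 6 h exposure across an eight-point dilution series. Data were fitted bidirectionally relative to DMSO as negative control and baseline.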
# [16] = CCTE_Harrill_HTTr_Apoptosis_MCF7: CCTE's 6-hour Apoptosis Assessment for the High-Throughput Transcriptomics (HTTr) Platform, in MCF-7 cells cultured in DMEM + 10% fetal bovine serum, Harrill Lab (AID 2284011; active = hit-call score of the fitted dose curve at least 0.9, where 1 is the maximum; inactive = score below 0.9)
# Method in brief: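 MCF-7 cells in DMEM + 10% fetal bovine serum were exposed to chemicals for 6 hours over an eight-point dilution series. Caspase-3/7 activation was imaged by high content imaging with CellEvent Caspase 3/7 Green; bidirectional fitting used DMSO as baseline.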
# [17] = CCTE_Harrill_HTTr_CellCount_MCF7: CCTE's Cell Proliferation Assessment for the High-Throughput Transcriptomics (HTTr) Platform, Harrill Lab (AID 2284012);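 also: cells exposed to compound for six hours; intended direction is loss of nuclei count meaning fewer cells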
# Method in brief: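 MCF-7 cells were exposed for 6 h to an eight-point dilution series; Hoechst-labeled nuclei were counted by high content imaging. Curves were fitted bidirectionally against DMSO as negative control and baseline, with signal loss indicating reduced cell count.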
smiles,measurement,setting,value
Cc1ccc(C)c(N)c1,outcome,[1],inactive
same,outcome,[2],inactive
Cc1ccc(O)c([C@H](CCN(C(C)C)C(C)C)c2ccccc2)c1,outcome,[2],inactive
CC(=O)OC(C)OC(C)=O,outcome,[1],inactive
same,outcome,[2],inactive
CCCOC(=O)c1ccc(N)cc1,outcome,[2],inactive
CCN1CCCC1CNC(=O)c1cc(S(=O)(=O)CC)c(N)cc1OC (stereo not given),outcome,[2],inactive
OC(c1ccccc1)c1ccccc1,outcome,[3],inactive
COc1ccc2c(c1)N(C[C@H](C)CN(C)C)c1ccccc1S2,outcome,[2],inactive
same,AC50,[4],2.79 µM (active)
same,outcome,THRA (gene 7067),inactive
same,outcome,THRB (gene 7068),inactive
same,outcome,[5],inactive
same,outcome,[6],inactive
same,outcome,[7],inactive
O=c1[nH]c2ccccc2s1,outcome,[3],inactive
COc1c[nH]ccc1=O,outcome,[3],inactive
O=C(O)c1c(Cl)ccc(Cl)c1Cl,outcome,[8],inactive
CNC(=O)N(c1ccccc1)c1ccccc1,outcome,[2],inactive
OCc1ncccc1O,outcome,[9],inactive
same,outcome,[3],inactive
CN(C)C(=S)N(C)C,AC50,[3],79.5 µM (active)
CC1=CC(=O)CCC1,outcome,[8],inactive
CCCCOC(=O)c1ccccc1O,AC50,[9],53.6 µM (active)
same,outcome,[3],inactive
C1CCC2(CCCCO2)OC1,outcome,[8],inactive
O=C1CC(c2ccc(O)cc2)Oc2cc(O)cc(O)c21 (stereo not given),outcome,[9],inactive
same,outcome,[3],inactive
Cc1cc(N)no1,outcome,[1],inactive
same,outcome,[2],inactive
CCN(CC)CCOC(=O)C(c1ccccc1)C1CCCCC1 (stereo not given),outcome,[1],inactive
same,outcome,[2],inactive
Clc1ccc2c(c1)Nc1ccccc1S2,outcome,PGR (gene 5241) [10],inactive
same,AC50,PGR (gene 5241) [11],19.4 µM (active)
same,outcome,[12],inactive
same,outcome,[13],inactive
same,outcome,PGR (gene 5241) [14],inactive
Cc1ccc(C=C2C(=O)C3(C)CCC2C3(C)C)cc1 (stereo not given),AC50,[9],15.3 µM (active)
C=CC1CNC(=S)O1 (stereo not given),outcome,[3],inactive
O=C(c1ccccc1)c1ccc(O)cc1,outcome,[9],inactive
same,outcome,[3],inactive
same,outcome,[15],inactive
same,outcome,[16],inactive
same,outcome,[17],inactive
COc1cnc(NS(=O)(=O)c2ccc(N)cc2)nc1,outcome,[2],inactive
CSc1nc2ccccc2s1,AC50,[9],53.6 µM (active)
same,AC50,[3],35.1 µM (active)
CCOC(=O)/C=C/C(=O)OCC,outcome,[2],inactive
CCOc1ccccc1N,outcome,[2],inactive
O=Cc1c2ccccc2c(Cl)c2ccccc12,outcome,[2],inactive
